Assay outcomes as filed in PubChem.
ALDH1A1 inh: blocks purified human ALDH1A1 activity. P00352. AID 1030. Purified ALDH1A1, NADH fluorescence, propionaldehyde substrate. Potency, µM (titrated, usually from 75.3 µM), actives largely listed as inhibitors. 220,000 tested, 7.3% active
HPGD block: inhibitors of human 15-hydroxyprostaglandin dehydrogenase (HPGD) | 150,000 tested, 4.3% active | P15428 | Potency, µM, most hits filed as inhibitors | AID 894 | purified HPGD, NADH fluorescence kinetic, PGE2 substrate
Target sequence (P15428 whole entry, looked up): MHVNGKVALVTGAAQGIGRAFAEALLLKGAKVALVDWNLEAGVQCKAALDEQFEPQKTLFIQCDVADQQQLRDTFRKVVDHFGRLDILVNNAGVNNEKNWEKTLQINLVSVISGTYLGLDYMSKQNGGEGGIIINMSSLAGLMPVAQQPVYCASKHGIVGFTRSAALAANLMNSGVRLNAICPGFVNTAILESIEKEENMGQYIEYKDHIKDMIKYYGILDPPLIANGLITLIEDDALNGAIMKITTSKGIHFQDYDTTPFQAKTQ
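NADH formation kinetics: reaction with 30 uM PGE2 and 1 mM NAD+ (final), 20 nM enzyme, Tris-HCl pH 8 with Tween 20, after 15 min compound preincubation at room temperature. Fluorescence change, last versus first of five reads.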
PNC inhibitor: inhibitors of perinucleolar compartment assembly; activity change (PNC), negative = inhibition, % at 10 µM; AID 2417; 140,000 tested, 3.1% active; PC3M PTB-GFP, PNC prevalence imaging, 16 h; hits give low values;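 active means readout at or below -70, meaning at least 70% loss of cells showing the perinucleolar compartment, a nuclear body marking cancer cells; inconclusive means readout between -30 and a set limit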
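PC3M cells stably expressing PTB-GFP, 750–1000 cells/well, treated 16 h at 37 °C with compound (23 nl of library stock), in duplicate. After paraformaldehyde fixation and Hoechst stain, imaged at 20x; PNC prevalence scored by image analysis.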
IMPase inh: cell-permeable inhibitors of inositol monophosphatase (IMPase) | P97697 | CHO-M1 cells, IP1 accumulation, HTRF TR-FRET ratio | inhibition (IP1 accumulation), % at 46.1 µM | 120,000 tested, under 10 active | AID 901; active means well fitted curve in the direction sought with a large enough effect in the signal ratio, not every such curve was filed as active; inconclusive means small, poorly fitted or top-dose-only effect, or a change in a side signal; inactive means no such curve, though single readings can be large or run the other way; the % refers to the signal ratio;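 further: cells stimulated with carbachol in lithium chloride buffer; higher means more IMPase inhibition seen as more IP1 and lower FRET ratio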
Target sequence (P97697 whole entry, looked up): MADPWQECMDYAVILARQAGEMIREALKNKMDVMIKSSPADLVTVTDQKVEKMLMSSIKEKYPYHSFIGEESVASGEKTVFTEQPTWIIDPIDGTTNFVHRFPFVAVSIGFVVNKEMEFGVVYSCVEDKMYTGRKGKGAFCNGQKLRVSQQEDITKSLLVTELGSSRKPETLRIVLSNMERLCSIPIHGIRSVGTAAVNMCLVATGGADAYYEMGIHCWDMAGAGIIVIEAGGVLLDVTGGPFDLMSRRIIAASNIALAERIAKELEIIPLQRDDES
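CHO-M1 cells (CHO stably expressing M1 receptor), compound up to 46 uM final, stimulated with carbachol (50 uM as added) in buffer with 50mM LiCl, pH 7.4, 30 min at 37C. Cytosolic IP1 read by TR-FRET; AC50 from Hill fits.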
KinaseGlo FLuc: blocks Kinase-Glo luciferase, a counter-screen artifact | 200,000 tested, 0.28% active | AID 1379 | Kinase-Glo luciferase, ATP luminescence, 8 min | Q27757 | Potency, µM (top dose mostly 38.3 µM), most hits filed as inhibitors; active means well fitted inhibition curve with a large enough effect; inconclusive means small, poorly fitted or top-dose-only effect; further: nearly all actives have a fitted effect of over 60% in size
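Recombinant Kinase-Glo luciferase, 10 uM ATP (linear range), luciferin; imidazole pH 7.2 / KCl / MgCl2 / Tween / BSA buffer; 8 min RT; luminescence.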
Lamin A splicing: modulators of lamin A splicing; HeLa LMNA splicing GFP/RFP minigene ratio, 48 h; Potency, µM (series often up to 46.1 µM), usual class: inhibitors; 200,000 tested, 0.01% active; active means well fitted inhibition curve with a large enough effect in the signal ratio, with a control signal flat, not every such curve was filed as active; inconclusive means small, poorly fitted or top-dose-only effect, or effect the other way, or a change in a side signal; the % refers to the signal ratio
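S3 HeLa stable clones carrying a lamin A-EGFP splicing minigene plus DsRed2 were seeded at 600 cells/well in Opti-MEM with 2% FBS, pin-dosed and incubated 48 h at 37°C. Acumen cytometry (488 nm) gave the GFP/RFP total-intensity ratio.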
Hits are given with their value; n = inactive; u = inconclusive; x = no result given; [ ] = remark or other dose. This is a sample that favours compounds with a hit; in the whole collection about 10% have one here. Unless noted, the call rests on the fitted dose curve; in most records, active means well fitted inhibition curve with a large enough effect (not every such curve was filed as active); inconclusive means small, poorly fitted or top-dose-only effect, or another doubt; inactive means no such curve, though single readings can be large or run the other way.

SMILES	ALDH1A1 inh	HPGD block	PNC inhibitor	IMPase inh	KinaseGlo FLuc	Lamin A splicing
COc1ccc(CN(C2CCCCC2C)S(=O)(=O)c2ccc(S(=O)(=O)N(C)C)cc2)cc1OC (centres undefined)	3.55µM	n	u	n	n	u
c1nc(N2CCOCC2)c2cc(-c3ccoc3)ccc2n1	22µM	x	x	x	x	u
COc1cccc(C2=CC(c3ccccc3F)n3ncc(C(=O)Nc4ccc(F)cc4)c3N2)c1 (centres undefined)	x	x	x	x	x	n
Oc1cccc(C(Nc2ccccn2)c2ccc3cccnc3c2O)c1Cl (centres undefined)	x	x	x	n	x	x
CC(C)OC(=O)c1cccc(C(=O)OCc2ccco2)n1	8.91µM	n	n	n	n	u
O=C(Cc1ccc(Cl)cc1Cl)OCC(=O)N1CCN(C(=O)c2ccco2)CC1	14µM	x	x	x	n	n[9.22 µM]
CC(=O)c1cccc(NC(=O)CN2C(=O)CCc3cc(S(=O)(=O)N4CCCCC4)ccc32)c1	x	x	x	x	x	n
CCC(CC)C(=O)OCC(=O)NC12CC3CC(CC(C3)C1)C2	u	n	n	n	n	n
COc1cccc(NC(=O)c2ccccc2-c2nc(-c3cccc(C)c3)no2)c1	u	n	-139.2	n	n	u
Cc1cccc(NS(=O)(=O)c2cccs2)c1	n	28µM	n	n	n	n
COCCCn1nnnc1SCC(=O)Nc1ccc2c(c1)OCCO2	13µM	x	x	x	n	u
Cc1cc(=O)oc(C)c1C(=O)OCC(=O)c1ccc(Cl)cc1	n	n	n	n	n	n
O=C(/C=C/c1ccco1)Nc1ccc(Cl)c(-c2nc3cc(Cl)ccc3o2)c1	x	x	x	n	x	x
COCCNCC(=O)C12CC3CC(CC(C3)C1)C2	10µM	n	n	n	n	n
O=C(CNc1ccccc1)Nc1ccc(F)cc1	14µM	n	n	n	n	u
O=C(CCS(=O)(=O)c1cc(Br)cc2c1N(C(=O)C1CC1)CC2)NCc1ccccc1Cl	x	x	x	n	x	x
Cc1cc(C)n(C(=O)CCCC(=O)n2nc(C)cc2C)n1	n	n	u	n	n	n
CCOC(=O)CC(=O)CSc1ccc2nnc(-c3ccc(C)cc3)n2n1	n	12.6µM	n	n	n	n
Cc1ccc(C(=O)N(Cc2nc(-c3ccc(C)cc3)no2)C(C)C)cc1	n	n	n	n	n	n
O=C(NCCNc1ccc([N+](=O)[O-])cc1)c1cccc(Br)c1	7.1µM	n	n	x	n	n
Cc1ccc(Nc2nc(C)cc(C)n2)c(C(=O)O)c1	x	x	x	x	x	n
Cn1cccc1/C=C1\CCC/C(=C\c2cccn2C)C1=O	7.9µM	n	n	n	n	u
Cc1cccc(Nc2nc3c(s2)CCCC3)c1	20µM	n	n	x	n	u
O=C1/C(=C\c2ccco2)CCC/C1=C\c1ccco1	5.62µM	n	n	x	n	n
CCNS(=O)(=O)c1ccc(C)cc1	n	n	x	x	x	x
SMILES	ALDH1A1 inh	HPGD block	PNC inhibitor	IMPase inh	KinaseGlo FLuc	Lamin A splicing
COc1ccc(O)c(CN2CCN(CCc3ccccc3)C(CCO)C2)c1 (centres undefined)	n	x	x	x	n	u
COc1ccc(N2CCN(C(=O)c3ccc(CS(=O)(=O)c4ccc(OC)cc4)o3)CC2)cc1	n	n	n	n	n	n
CC(C)c1ccc(NC(=O)CS(=O)(=O)c2cccc3nsnc23)cc1	x	x	x	x	x	n
CCNC(=S)N=Nc1c(O)[nH]c2ccc([N+](=O)[O-])cc12	n	x	x	x	n	n
O=c1oc2ccccc2c(Cl)c1CN1CCCCC1	u	x	x	x	n	u
CS(=O)(=O)N1CCN(c2ccccc2NC(=O)C(c2ccccc2)c2ccccc2)CC1	6.31µM	n	u	n	n	n
Cc1cc(C)nc(-n2nc(C)cc2Nc2ccccc2)n1	u	n	n	n	n	u
CN1CCN(c2ccnc(-c3ccccc3C(F)(F)F)n2)CC1	u	n	x	x	n	n
CC1(C)CC(=O)C(/C=N/c2ncccc2C(=O)O)=C(O)C1	13µM	u	n	n	n	n
CCOC(=O)CSc1nnc(CSc2nc3ccccc3c(=O)[nH]2)n1-c1ccccc1	u	4.5µM	n	n	n	n
Cc1ccc(C)c(N2CCN(C(=O)Cn3cnc4onc(-c5ccc(F)cc5)c4c3=O)CC2)c1	x	x	x	x	x	n
